Bioassay records: PubChem, National Center for Advancing Translational Sciences (NCATS)
Sampled rows, rich in hits. Any-hit rate of the full collection: about 11%.
BAZ2B block: inhibitors of human BAZ2B bromodomain | AlphaScreen BAZ2B-H3K14Ac peptide displacement | Potency, µM (highest dose often 114 µM), without a hit: at the highest dose activity change, negative = inhibition, actives largely listed as inhibitors | hit rate 4.4% among 360,000; also: % is scaled to controls: 0 for no effect and ±100 for the full control effect; nearly all actives have a fitted effect of over 60% in size
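Complex of BAZ2B and biotin-H3K14Ac (50 nM apiece) forms over 30 min at RT, then faces library compounds up to 110 uM for another 30 min; AlphaScreen beads added, 20 min dark incubation, luminescence read.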
JMJD2A Tudor inh: JMJD2A Tudor domain (human) inhibition; O75164; AlphaScreen JMJD2A-Tudor / H3K4me3 peptide binding; Potency, µM (titrated, usually from 114 µM), inactives show top-dose activity change, negative = inhibition, actives largely listed as inhibitors; hit rate 4.4% among 390,000; AID 504339; also: % is scaled to controls: 0 for no effect and ±100 for the full control effect; nearly all actives have a fitted effect of over 50% in size
HP1b binding inh: HP1-beta chromodomain-methylated histone interaction inhibition | AID 540317 | AlphaScreen HP1-beta / biotin-H3K9me3 peptide binding | hit rate 0.56% among 390,000 | Potency, µM (top dose mostly 114 µM), for inactives: top-dose activity change, negative = inhibition, usual class: inhibitors | P83916; also: nearly all actives have a fitted effect of over 70% in size
Target sequence (P83916 whole entry, looked up): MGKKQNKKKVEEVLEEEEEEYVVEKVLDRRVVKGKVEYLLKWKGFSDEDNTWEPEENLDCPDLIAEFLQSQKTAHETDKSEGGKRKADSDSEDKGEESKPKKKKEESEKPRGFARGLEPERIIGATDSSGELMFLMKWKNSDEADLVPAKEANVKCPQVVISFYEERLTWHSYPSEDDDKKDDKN
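Compound inhibition of the preformed complex between 50 nM HP1-beta and 50 nM biotinylated H3K9me3 peptide was read by AlphaScreen. Buffer was PBS pH 7.4 with 0.01% Tween-20. Incubations ran 30 min at room temperature, with 10 ug/mL donor/acceptor beads.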
G9a inh: blocks human histone lysine methyltransferase G9a. Q96KQ7. G9a H3K9 monomethylation, AlphaScreen, 2 h. Potency, µM (top dose mostly 102 µM), for inactives: top-dose activity, negative = inhibition, usual class: inhibitors. hit rate 8.8% among 350,000. AID 504332; also: % is scaled to controls: 0 for no effect and ±100 for the full control effect; nearly all actives have a fitted effect of over 75% in size
Target sequence (Q96KQ7 913-1193 limits assumed): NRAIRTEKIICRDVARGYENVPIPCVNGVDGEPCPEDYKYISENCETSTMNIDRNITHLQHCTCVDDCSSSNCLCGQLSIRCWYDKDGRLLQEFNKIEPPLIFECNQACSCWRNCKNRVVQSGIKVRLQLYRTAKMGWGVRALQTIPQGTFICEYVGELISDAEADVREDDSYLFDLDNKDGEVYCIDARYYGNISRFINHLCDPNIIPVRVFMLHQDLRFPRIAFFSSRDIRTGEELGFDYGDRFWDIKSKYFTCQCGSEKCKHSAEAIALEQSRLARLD
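Methyltransferase reactions run at room temperature for 2 h (20 nM enzyme, 500 nM biotin-H3K9 peptide, 20 uM SAM) after a 15 min compound preincubation; product detected by AlphaScreen beads and anti-H3K9me1 antibody.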
L3MBTL1 block: blocks human L3MBTL1 | Q9Y468 | AlphaScreen L3MBTL1–H3K9me1 peptide binding | Potency, µM (highest dose often 57.1 µM), without a hit: top-dose activity, negative = inhibition, most hits filed as inhibitors | hit rate 0.66% among 230,000 | AID 485360; also: % is scaled to controls: 0 for no effect and ±100 for the full control effect; nearly all actives have a fitted effect of over 60% in size
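L3MBTL1 (50 nM) pre-complexed 30 min with biotinylated H3(1-15)K9me1 peptide (75 nM), then compounds added for 30 min at room temperature; AlphaScreen streptavidin donor/nickel chelate acceptor beads (10 ug/mL final) read after 30 min dark incubation.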
An asterisk follows results filed as active; ? = inconclusive; · = not tested or not shown; ! = not active in a repeat; [ ] = remark or other dose. Calls follow the shape of the dose curve; as a rule, active = well fitted inhibition curve with a large enough effect; inconclusive = small, poorly fitted or top-dose-only effect; inactive = no such curve, though single readings can be large or run the other way. Potency is read from the fitted curve at half-maximal effect.

SMILES	BAZ2B block	JMJD2A Tudor inh	HP1b binding inh	G9a inh	L3MBTL1 block
O=C(N/N=C/c1cccc(O)c1)c1ccccc1O	-17%	-7%[11.4 µM]	56%	21%	-5%
CC(C)(C)C(=O)NC(=S)Nc1sc2c(c1C(N)=O)CCC2	-14%	-14%	?	5.6µM*	-11%
COc1cc(CN2CCN(C(=O)c3ccc(-c4ccccc4)cc3)CC2)cc(OC)c1OC	15%	7.9µM*	?	·	29%
CCCCOC(=O)C(C)c1c(C)[nH]c(=S)[nH]c1=O (stereo unspecified)	-33%	2%	43%	40µM*	-2%
O=C(NCCC1=CCCCC1)c1ccc2c(=O)n3nc(Nc4ccccc4)sc3nc2c1	1%	-24%	13%	3%[59 µM]	·
CCCc1nn2c(=O)cc(COC(=O)c3cccc(NC(=O)c4ccc(OCC)cc4)c3)nc2s1	-7%	-13%	20%	-4%[12.7 µM]	·
O=S(=O)(NCc1ccccn1)C(F)(F)F	50µM*	5µM*	36%	·	-17%
CNc1nc(-c2c[nH]c3ccccc23)cs1	35µM*	18µM*	?	35µM*	·
Cc1ccc(C(=O)NCCc2n[nH]c(=S)n2C)cc1	-1%	?	32%	?	4%
Cc1ccc(NC(=O)c2cc(S(=O)(=O)N3CCc4ccccc43)ccc2F)cc1Cl	-8%	-23%	-1%	-8%[59 µM]	·
O=C(O)CCc1ccc(-c2ccc(Br)cc2)o1	-36%	56µM*	-36%	16µM*	-2%
O=C(CSc1nnc(-c2ccncc2)o1)c1cccc([N+](=O)[O-])c1	-20%	-22%	-7%	33%[12.7 µM]	-3%
O=C(NN1CCOCC1)c1cccc2ccccc12	-4%	50µM*	2%	-10%	6%
CN(C)c1ccc(C(=O)n2nnc3ccccc32)cc1	7%	23%	63%	-26%	·
CCN(CC(=O)Nc1cccc(OC)c1)CC(=O)Nc1ccc(C)cc1Cl	32µM*	20µM*	-18%	?	·
O=c1c2cn[nH]c2[nH]c(=S)n1-c1ccccc1	-4%	79µM*	5%	8.9µM*	4%
CC1CCCC(NC(=O)CSc2ccc(F)cc2)C1C (stereo unspecified)	-33%	-7%	74%	-1%	?
CCOc1ccc(-c2nonc2NC(=O)c2oc3cc(Br)ccc3c2C)cc1	-3%	40µM*	47%	1%[59 µM]	·
CC1CC(C)(C)Nc2ccc(OC(=O)c3ccco3)cc21 (stereo unspecified)	?	?	-9%	45µM*	?
NC(=O)C1CCN(C(=O)C2CCC(=O)N(CC3CCCCC3)C2)CC1 (stereo unspecified)	-11%	3%	31%	14%	·
Cc1nc(N)sc1C(=O)Nc1ccccc1	-29%	?	24%	50µM*	7%
CSc1ccc2c(c1)C(N1CCN(C)CC1)Cc1ccc(F)cc1S2 (stereo unspecified)	·	?	-17%	·	·
O=C1c2ccccc2C(Nc2ccc(F)c(Cl)c2)N1Cc1ccco1 (stereo unspecified)	?	-30%	15%	45µM*	-5%
Cc1c(Cl)cccc1NC(=O)CNc1cccc(C(F)(F)F)c1	7%	-17%	33%	71µM*	7%
Cc1ccccc1-n1c(-c2ccncc2)n[nH]c1=S	-36%	14µM*	21%	?	·
SMILES	BAZ2B block	JMJD2A Tudor inh	HP1b binding inh	G9a inh	L3MBTL1 block
Cc1ccc(N=N/C(=C\O)C(=O)c2ccncc2)cc1	45µM*	?	-30%	?	·
CCC/C(=N/Nc1ccc(Cl)cc1)c1cnnc(-c2ccccc2)n1	·	-14%	47%	·	·
Cc1ccc(CO/N=C/c2c(O)cc(C)oc2=O)cc1	?	?	40%	32µM*	4%
Cc1nc(S(=O)(=O)c2ccc(Cl)cc2)c(NCc2ccccc2)o1	-6%	1%	45%	45µM*	·
COC(=O)C1=C(C)OC(N)=C(C#N)C1c1ccccc1 (stereo unspecified)	1%	-8%[57.1 µM]	62%	-5%[2.33 µM]	·
CCOCCOC(=O)c1cccc(NC(=O)OCC)c1	-3%	0%	24%	6%	-3%
CCCCC/C=C/C=C1/C(=O)C=C[C@@H]1C/C=C\CCCC(=O)O	·	·	·	22µM*!	·
O=C(CN1CCOc2ccccc21)NCc1ccc(Cl)cc1	?	-18%	28%	50µM*	-13%
CN(C)c1ccc(C(CNC(=O)c2c(F)cccc2Cl)N2CCOCC2)cc1 (stereo unspecified)	-19%	-18%	4%	-38%[59 µM]	·
C#CCOCCOCCOCCNc1nc(N2CCN(C(=O)[C@H](Cc3ccc(O)cc3)n3cc([C@@H](N)C(C)CC)nn3)CC2)nc(N2CCN(C(=O)[C@H](Cc3cc4ccccc4[nH]3)n3cc([C@@H](N)CC(C)C)nn3)CC2)n1 (stereo partly specified)	35µM*	45µM*	?	?	-20%
COc1cccc(NC(=O)C2CCCN(c3ncnc4onc(-c5ccc(F)cc5)c34)C2)c1 (stereo unspecified)	7%[57.1 µM]	-7%	34%	4%[59 µM]	·
Cc1ccc(C(=O)COC(=O)c2cc(=O)[nH]c3ccccc23)cc1C	50µM*	-33%	?	28µM*	3%
CCOC(=O)CSc1ccc2nnc(-c3cccnc3)n2n1	6%	-6%	60%	18µM*	2%
O=C(Nc1nc2ccccc2s1)C1CCCN1S(=O)(=O)c1ccc(Cl)cc1 (stereo unspecified)	-2%	-31%	9%	-1%[59 µM]	-8%
CN(Cc1cccs1)C(=O)CSc1nc(N)cc(N)n1	·	79µM*	11%	-1%	7%
COc1ccc(-c2csc(CCN3N=C(C)CC3=O)n2)cc1	40µM*	?	2%	32µM*	·
Cc1cc(C(=O)NCC(c2ccco2)N(C)C)ccc1[N+](=O)[O-] (stereo unspecified)	-13%	-32%	-21%	-44%	·
Cc1ccc(/C=C/C(=O)c2ccc(C)cc2)cc1	11%	-1%	20%	8%[59 µM]	11%
CCOc1cc(C(Nc2cc(C)ccn2)c2ccc3cccnc3c2O)ccc1OC (stereo unspecified)	10µM*	18µM*	14µM*	3.2µM*	·
Cc1ccc(CNC(=O)C2CCCN(c3nnc(-n4c(C)ccc4C)s3)C2)cc1 (stereo unspecified)	-14%	-27%	-2%	-11%[59 µM]	·
CCOC(=O)c1c(NC(C)=O)c2c3c(sc2n1Cc1ccc(Cl)cc1)CCCC3	-3%	-17%	26%	5%[59 µM]	·
Cc1ccc(S(=O)(=O)Nc2cc3c(cc2C)n(C)c(=O)c(=O)n3C)cc1	2%	-3%	30%	2%[59 µM]	·
O=C1CCc2cc(S(=O)(=O)Nc3ccncc3)ccc2N1	·	-24%	·	·	·
CN(C)CCNC(=O)/C(=C/c1ccc(-c2ccc(Cl)cc2)o1)NC(=O)c1ccccc1	-32%	-33%	-8%	?	-1%
COc1cc(CNC(=O)c2sc3ncccc3c2-n2cccc2)cc(OC)c1OC	-19%	-27%	39%[57 µM]	5%[59 µM]	·
